Screening data: PubChem, several laboratories
SKKanGAS inh: S. pyogenes SKKanGAS growth inhibitors in kanamycin, primary screen, streptokinase expression inhibitor project, SKKanGAS strain, BacTiter-Glo luminescence; 6 h; inhibition, % at 7.5 µM; hit rate 1.3% among 300,000;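 active = mean replicate score, as percent of positive control median, at least 50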;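 also: strain carries kanamycin resistance gene driven by streptokinase promoter and grows in 40 µg/ml kanamycin; loss of luminescence reflects streptokinase promoter inhibition or plain growth inhibition; 0% = median of DMSO wells and 100% = positive control at its reference dose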
tim23-1 inh: growth inhibitors of tim23-1 mutant yeast, primary screen, luminescence, uHTS; inhibition, % at 20 µM; hit rate 1.3% among 330,000; S. cerevisiae tim23-1 growth, BacTiter-Glo luminescence, 24 h;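 active = growth inhibition of the mutant yeast at or above 50%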;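 also: temperature-sensitive mutant grown at 25 °C; plate controls were DMSO-treated mutant yeast for no effect and medium wells lacking yeast for full effect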
NALP3 yeast inh: NALP3 inflammasome inhibitors in reconstituted yeast, primary screen, luminescence, uHTS; hit rate 0.39% among 330,000; Yeast reconstituted NLRP3/ASC/caspase-1, beta-gal luminescence, 24 h; inhibition, % at 10 µM;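 active = inhibition of 50% or more; inactive = inhibition below 50%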;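 also: plate controls were induced DMSO wells for no effect and uninduced yeast grown without galactose for full effect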
TIM10 inh: growth inhibitors of isogenic TIM10 control yeast, primary screen, counter-screen for tim10-1 yeast inhibitor project, luminescence, uHTS | inhibition, % at 10 µM | S. cerevisiae TIM10 strain growth, BacTiter-Glo luminescence, 24 h | hit rate 1.4% among 330,000;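 active = inhibition of 40% or more at the single tested concentration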;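 also: wild-type TIM10 isogenic control strain grown at permissive 25 °C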
tim10-1 inh: growth inhibitors of tim10-1 mutant yeast, primary screen, luminescence, uHTS; S. cerevisiae tim10-1 ts strain growth, BacTiter-Glo, 24 h; inhibition, % at 20 µM; hit rate 2.2% among 330,000;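 active = inhibition of at least 40%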;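 also: mutant grown at 25 °C; 0% = DMSO wells with yeast and 100% = wells holding no yeast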
PfHsp90 set2: growth inhibition of PfHsp90-expressing yeast, primary screen, antimalarial PfHsp90 inhibitor project, S. cerevisiae, BacTiter-Glo luminescence, single point, set 2. BacTiter-Glo ATP, 48 h; yeast lacking PDR1 and PDR3 efflux regulators. inhibition, % at 9.4 µM. hit rate 0.32% among 310,000. AID 504621, 2011;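 active = every replicate shows inhibition above about 80%, whatever the replicate mean, limit read from the data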;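 also: 0% = DMSO neutral controls and 100% = 20 µM radicicol positive controls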
tim10-1 conf: growth inhibitors of tim10-1 mutant yeast, confirmation, single concentration, luminescence, S. cerevisiae | shares compounds with tim10-1 inh | S. cerevisiae tim10-1 ts strain growth, BacTiter-Glo, 24 h | inhibition, % at 20 µM | hit rate 56% among 7,400;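 active = inhibition of yeast growth at or above a set limit in either of two repeat tests at 20 µM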;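 also: tim10-1 mutant grown at permissive 25 °C to find synthetic lethal compounds; 0% = DMSO yeast wells and 100% = medium wells without yeast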
TIM10 conf: growth inhibitors of wild-type TIM10 yeast, confirmation, counter-screen for tim10-1 synthetic lethality project, single concentration, luminescence, S. cerevisiae. S. cerevisiae tim10 strain growth, BacTiter-Glo luminescence, 24 h. hit rate 63% among 4,600. inhibition, % at 10 µM. shares compounds with TIM10 inh. AID 463215, 2010;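 active = inhibition of yeast growth at or above a set limit in either of two replicates at 10 µM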;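 also: this counterscreen used the strain with wild-type TIM10; 0% = yeast with DMSO and 100% = medium wells lacking yeast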
tim23-1 conf: tim23-1 mutant yeast growth inhibitors, confirmation, luminescence, single concentration | shares compounds with tim23-1 inh | S. cerevisiae tim23-1 growth, BacTiter-Glo luminescence, 24 h | inhibition, % at 20 µM | hit rate 83% among 4,400;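 active = inhibition above about 39% in either of two replicate wells at 20 µM, limit read from the data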;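 also: temperature-sensitive tim23-1 mutant grown at 25 °C; 0% = DMSO wells with yeast and 100% = medium wells without yeast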
* hit, by the source's call; . = not tested or not shown. In the library only some 4.5% were active in any assay of this set; here they are far more common.

SMILES | SKKanGAS inh | tim23-1 inh | NALP3 yeast inh | TIM10 inh | tim10-1 inh | PfHsp90 set2 | tim10-1 conf | tim23-1 conf | others
COc1ccc(OC)c(CN2CCN(C(=O)c3cccc(S(=O)(=O)Nc4ccc(F)cc4)c3)CC2)c1 | . | . | . | . | . | 14 | . | .
CCC(=O)Oc1oc(-c2ccccc2)nc1C=Nc1ccccc1OC | 16 | 53* | -11 | 40 | 50* | 3 | 36* | 70*
S=C1NCCc2ccc(Cl)cc2C1c1ccccc1Cl (configuration not stated) | 0 | 59* | -37 | 47* | 44* | -10 | 21 | 37 | TIM10 conf=4
O=C(COc1coc(CN2CCc3ccccc32)cc1=O)Nc1cccc(F)c1 | -12 | 9 | 7 | 4 | 8 | 15 | . | .
O=C(COC(=O)/C=C/c1ccccc1)NCCNC(=O)COC(=O)/C=C/c1ccccc1 | 0 | 16 | 3 | 8 | 12 | -9 | . | .
c1ccc2sc(-c3ccncc3)nc2c1 | -6 | 17 | 13 | -13 | 14 | -30 | . | .
CCNC(=S)N/N=C/c1ccc(-c2ccccc2)o1 | -9 | 53* | 14 | 28 | 44* | -10 | 33* | 36
Cc1ccc(-c2cc3nc(C)cc(NCc4ccco4)n3n2)cc1 | 14 | 58* | 22 | 29 | 41* | 3 | 38* | 55*
O=C(/C(=C\c1ccccc1)c1nc2ccccc2[nH]1)c1ccc(Cl)cc1 | 14 | 51* | 41 | 40 | 43* | 104* | 34* | 62*
O=c1oc(-c2ccc(Br)o2)nc2ccccc12 | -2 | 54* | 12 | 32 | 46* | . | 16 | 60*
O=[N+]([O-])c1ccc(/C=N/NC(=S)Nc2ccccc2F)o1 | 14 | 55* | 3 | 43* | 56* | -8 | 47* | 58* | TIM10 conf=-6
CCCc1cc(C(=O)Nc2ccc(C(=O)c3ccc(C)cc3)cc2)n(C)n1 | 8 | 40 | 15 | 26 | 32 | -13 | . | .
Clc1ccc2[nH]c(-c3ccccc3)cc2c1 | 14 | 61* | 0 | 39 | 50* | -48 | 45* | 73*
CSc1ccccc1C(=O)NCCS(=O)(=O)N1CCN(c2ccc(F)cc2)CC1 | -7 | 5 | 11 | -4 | 3 | 40 | . | .
COc1ccccc1CCNC(=O)CCn1c(=O)c2cccn2c2ccc(F)cc21 | 33 | 19 | 10 | -5 | 33 | -13 | . | .
FC(F)(F)c1cccc(-n2cc(-c3ccccc3)[nH]c2=S)c1 | -9 | 56* | 27 | 35 | 48* | 14 | 35* | 50*
NC[C@H](Cc1ccccc1)NCCCCC1CCCCC1 | . | 3 | 23 | 3 | 1 | 2 | . | .
O=C(CN1C(=O)/C(=C/c2c(F)cccc2Cl)Oc2ccccc21)NCc1ccco1 | 6 | 1 | 2 | 9 | 14 | . | . | .
CN1CCN(C(=O)CCCN2C(=O)/C(=C/c3cccc(Br)c3)SC2=S)CC1 | 19 | 46 | 21 | 37 | 26 | 3 | . | .
O=c1oc(-c2ccccc2Cl)nc2ccsc12 | 1 | 70* | 10 | 34 | 44* | 1 | 35* | 60*
CC1CCc2sc3nc(NCc4ccco4)n4ncnc4c3c2C1 (configuration not stated) | 23 | 51* | 3 | 18 | 41* | -2 | 35* | 56*
COc1ccc(-c2sc3ccccc3c2/C=C/c2ccc(OC)c(OC)c2)cc1 | . | 27 | 15 | 10 | 4 | 6 | . | .
COc1ccc(/C=C\c2nc(=O)c3ccccc3o2)cc1 | -7 | 78* | 12 | 42* | 55* | 2 | 46* | 71* | TIM10 conf=35*
CC1(C(=O)OCC(=O)Nc2cc(S(=O)(=O)N3CCOCC3)ccc2Cl)CC1(Cl)Cl (configuration not stated) | . | . | . | . | . | -1 | . | .
CCOC(=O)C1CCN(C(=O)c2ccc(OCC(=O)Nc3cccc(C(F)(F)F)c3)cc2)CC1 | 29 | 54* | 2 | 54* | 56* | 8 | 56* | 53* | TIM10 conf=53*
SMILES | SKKanGAS inh | tim23-1 inh | NALP3 yeast inh | TIM10 inh | tim10-1 inh | PfHsp90 set2 | tim10-1 conf | tim23-1 conf | others
COc1ccc(S(=O)(=O)Nc2cc(SCC(=O)O)c(O)c3ccccc23)cc1 | 3 | 58* | 25 | 33 | 44* | 10 | 28 | -17
COc1ccc(C(=O)C[n+]2cn(C(F)F)c3ccccc32)c(F)c1 | -8 | 58* | -16 | 63* | 53* | . | 50* | 43* | TIM10 conf=31*
O=C(CCNC(=O)c1ccc(Cl)cc1)NNC(=O)c1ccc(F)cc1 | . | 16 | 24 | 1 | -7 | -17 | . | .
COc1ccc(CN(CCN(C)C)c2ccccn2)cc1 | 2 | 6 | 2 | 6 | -15 | -19 | . | .
CCCN(C(=O)Cc1coc2cc(OC)ccc12)C1CCS(=O)(=O)C1 (configuration not stated) | . | -1 | -4 | -14 | -5 | 17 | . | .
COc1ccc(C(=O)C2CCN(S(=O)(=O)c3ccc4c(c3)OCCO4)CC2)cc1 | 1 | 60* | 18 | 68* | 56* | -14 | 57* | 46* | TIM10 conf=61*
Cc1[nH]c2ccccc2c1C(C[N+](=O)[O-])c1cccc(O)c1 (configuration not stated) | 2 | 12 | 3 | -1 | 22 | . | . | .
N/C(=N\OC(=O)CCC1CCCC1)c1ccc(Cl)cc1 | -7 | 59* | 10 | 79* | 61* | . | 61* | 65* | TIM10 conf=73*
CCCNc1c(NS(=O)(=O)c2ccc(C)cc2C)c(=O)oc2ccccc12 | -3 | 34 | 22 | 10 | 17 | -3 | . | .
CN(c1ccccc1C(=O)O)S(C)(=O)=O | 2 | 7 | 7 | 2 | 13 | . | . | .
CCN(CC)CCOc1ncnc2c1oc1ccccc12 | -3 | 17 | -11 | 15 | 9 | . | . | .
COc1cc(CNC(C)(C)CO)cc(Br)c1OCc1ccc(Cl)cc1 | -7 | 26 | -15 | 26 | 15 | 18 | . | .
